{"source": "the OligoGym collection", "data": [{"molecular_target": "KCNMB2", "experiment": "pooled miR-30 sensor sort-seq; sequence = guide strand", "conditions": "shRNA", "values": [{"sequence": "TTGATTTTTATTGTCTCTTCTG", "sensor-assay potency score (higher = more potent)": -0.466}, {"sequence": "TAACACTCTTCTGGTTTCCTTC", "sensor-assay potency score (higher = more potent)": -0.332}, {"sequence": "TGTTAGGATAACACTCTTCTGG", "sensor-assay potency score (higher = more potent)": -0.415}, {"sequence": "TTTTGTTAGGATAACACTCTTC", "sensor-assay potency score (higher = more potent)": -0.026}, {"sequence": "TTTTATTGTCTCTTCTGTGTGG", "sensor-assay potency score (higher = more potent)": 0.163}, {"sequence": "TAGGATAACACTCTTCTGGTTT", "sensor-assay potency score (higher = more potent)": 0.203}, {"sequence": "TTTATTGTCTCTTCTGTGTGGT", "sensor-assay potency score (higher = more potent)": 0.74}, {"sequence": "TTCCATGACAACATTCACCAGG", "sensor-assay potency score (higher = more potent)": -0.0986}, {"sequence": "TTATTGTCTCTTCTGTGTGGTA", "sensor-assay potency score (higher = more potent)": -0.319}, {"sequence": "TAGGGAACTCATAACAGACTGC", "sensor-assay potency score (higher = more potent)": -0.389}, {"sequence": "TTTGTTAGGATAACACTCTTCT", "sensor-assay potency score (higher = more potent)": 0.649}, {"sequence": "TTAGGATAACACTCTTCTGGTT", "sensor-assay potency score (higher = more potent)": -1.15}]}, {"molecular_target": "KCNN2", "experiment": "pooled miR-30 sensor sort-seq; sequence = guide strand", "conditions": "shRNA", "values": [{"sequence": "TTGTCGTAGCTCTCCATCTGAG", "sensor-assay potency score (higher = more potent)": -1.04}, {"sequence": "TTGATGAATAGCTTGCAGGAAT", "sensor-assay potency score (higher = more potent)": -0.859}, {"sequence": "TTAATTGATGAATAGCTTGCAG", "sensor-assay potency score (higher = more potent)": 0.193}, {"sequence": "TTCTTAATTGATGAATAGCTTG", "sensor-assay potency score (higher = more potent)": -1.14}, {"sequence": "TAATTGATGAATAGCTTGCAGG", "sensor-assay potency score (higher = more potent)": -0.772}, {"sequence": "TTCTCGAAGTCTTCACTCCTTT", "sensor-assay potency score (higher = more potent)": -0.431}, {"sequence": "ATTGATATCAACCACATCGCTC", "sensor-assay potency score (higher = more potent)": -0.533}, {"sequence": "ATGAACAACTGTATTTCCCTGG", "sensor-assay potency score (higher = more potent)": 0.818}, {"sequence": "TACTTTTGCATGATCTATCTTT", "sensor-assay potency score (higher = more potent)": -0.0765}, {"sequence": "TTAGACACCACGATCTCGGGGG", "sensor-assay potency score (higher = more potent)": 1.02}, {"sequence": "TAGCTTGCAGGAATTTTCGTTG", "sensor-assay potency score (higher = more potent)": -0.466}, {"sequence": "TTACACTTCTTAATTGATGAAT", "sensor-assay potency score (higher = more potent)": -0.837}]}, {"molecular_target": "KCNN3", "experiment": "pooled miR-30 sensor sort-seq; sequence = guide strand", "conditions": "shRNA", "values": [{"sequence": "TTCTTTAGCAGCTTTGTGTGTT", "sensor-assay potency score (higher = more potent)": 0.0976}, {"sequence": "ATACATGACATTCTGCATCTTG", "sensor-assay potency score (higher = more potent)": 0.37}, {"sequence": "TTGTCGATCACGAAGAGCTGGA", "sensor-assay potency score (higher = more potent)": 0.137}, {"sequence": "AAAGTTACTAGTTACGTCCTGC", "sensor-assay potency score (higher = more potent)": 0.827}, {"sequence": "TTTGGCATGGTCAATCTTCTTT", "sensor-assay potency score (higher = more potent)": -0.404}, {"sequence": "TAGGTCATGGCTATCCGCCAGT", "sensor-assay potency score (higher = more potent)": -0.594}, {"sequence": "TTCTCCAGGTCTTCGCTCCGGT", "sensor-assay potency score (higher = more potent)": -0.356}, {"sequence": "TTGGTCACTCAGCTTCCTCTGT", "sensor-assay potency score (higher = more potent)": -0.263}, {"sequence": "TTGAAGTTGATCTTGTTGAGGG", "sensor-assay potency score (higher = more potent)": 0.397}, {"sequence": "TAGATTAACCATGTTTCCCGAA", "sensor-assay potency score (higher = more potent)": -0.326}, {"sequence": "TAAGTCATACATGACATTCTGC", "sensor-assay potency score (higher = more potent)": 0.0328}, {"sequence": "TACATGACATTCTGCATCTTGG", "sensor-assay potency score (higher = more potent)": -0.595}]}]}
